Screening results deposited in PubChem by National Center for Advancing Translational Sciences (NCATS).
Hits are enriched below; roughly 10% of the tested compounds scored in any of these assays.
12-hLO inh = inhibitors of human 12-lipoxygenase (ALOX12); Potency, µM (titrated, usually from 57.1 µM), for the others: top-dose activity change, negative = inhibition, most hits filed as inhibitors; P18054; hit rate 0.12% among 150,000; purified 12-hLO, xylenol orange hydroperoxide absorbance; AID 1452; active = well fitted inhibition curve with a large enough effect; inconclusive = small, poorly fitted or top-dose-only effect; note: potency is the fitted concentration of half-maximal effect; nearly all actives have a fitted effect of over 55% in size
Target sequence (P18054 whole entry, looked up): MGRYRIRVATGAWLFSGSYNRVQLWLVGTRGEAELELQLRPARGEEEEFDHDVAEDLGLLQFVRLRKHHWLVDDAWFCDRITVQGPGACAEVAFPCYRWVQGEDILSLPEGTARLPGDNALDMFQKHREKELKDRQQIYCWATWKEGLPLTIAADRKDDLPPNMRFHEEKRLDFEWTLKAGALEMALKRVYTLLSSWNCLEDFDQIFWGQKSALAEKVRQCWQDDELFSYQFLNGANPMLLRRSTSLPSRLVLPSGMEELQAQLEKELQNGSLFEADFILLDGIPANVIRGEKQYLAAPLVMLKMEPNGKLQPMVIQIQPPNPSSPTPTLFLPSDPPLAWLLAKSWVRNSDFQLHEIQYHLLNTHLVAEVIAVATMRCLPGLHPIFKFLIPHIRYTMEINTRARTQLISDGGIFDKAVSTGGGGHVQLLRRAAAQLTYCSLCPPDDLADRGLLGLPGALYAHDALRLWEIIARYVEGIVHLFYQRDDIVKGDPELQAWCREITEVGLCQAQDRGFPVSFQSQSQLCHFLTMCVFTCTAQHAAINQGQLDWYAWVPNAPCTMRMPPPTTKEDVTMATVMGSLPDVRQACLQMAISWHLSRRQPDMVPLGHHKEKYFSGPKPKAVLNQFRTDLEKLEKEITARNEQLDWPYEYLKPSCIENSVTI
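Hydroperoxide formation by human 12-lipoxygenase from 40 uM arachidonic acid was followed colorimetrically via ferric-xylenol orange complex, using the 573/405 nm absorbance ratio. Enzyme concentration was 150 nM, with 30 min reaction at room temperature.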
LMNA splice mod = changes lamin A minigene splicing in HeLa cells; HeLa LMNA splicing GFP/RFP minigene ratio, 48 h; Potency, µM (highest dose often 46.1 µM), inactives show at the top dose ratio change, negative = inhibition, usual class: inhibitors; hit rate 0.01% among 200,000; AID 1487; active = well fitted inhibition curve with a large enough effect in the signal ratio, with a control signal flat, not every such curve was filed as active; inconclusive = small, poorly fitted or top-dose-only effect, or effect the other way, or a change in a side signal; the % refers to the signal ratio; note: potency is the fitted concentration of half-maximal effect
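S3 HeLa stable clones carrying a lamin A-EGFP splicing minigene plus DsRed2 were seeded at 600 cells/well in Opti-MEM with 2% FBS, pin-dosed and incubated 48 h at 37°C. Acumen cytometry (488 nm) gave the GFP/RFP total-intensity ratio.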
ALDH1A1 block = inhibitors of human aldehyde dehydrogenase 1A1; AID 1030; hit rate 7.3% among 220,000; Potency, µM (doses to about 75.3 µM), for the others: at the highest dose activity, negative = inhibition, hits mostly inhibitors; P00352; Purified ALDH1A1, NADH fluorescence, propionaldehyde substrate;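 note: potency is the fitted concentration of half-maximal effect; plate controls were no enzyme wells and a reference inhibitor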
HPGD block = HPGD (human) dehydrogenase inhibition. P15428. purified HPGD, NADH fluorescence kinetic, PGE2 substrate. Potency, µM, for the others: top-dose activity change, negative = inhibition, usual class: inhibitors. hit rate 4.3% among 150,000; note: potency is the fitted concentration of half-maximal effect
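NADH formation kinetics: reaction with 30 uM PGE2 and 1 mM NAD+ (final), 20 nM enzyme, Tris-HCl pH 8 with Tween 20, after 15 min compound preincubation at room temperature. Fluorescence change, last versus first of five reads.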
PNC inhibitor = inhibitors of perinucleolar compartment assembly. activity change (PNC), negative = inhibition, % at 10 µM. hit rate 3.1% among 140,000. PC3M PTB-GFP, PNC prevalence imaging, 16 h; stronger effect = lower value. AID 2417;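 active = readout at or below -70, meaning at least 70% loss of cells showing the perinucleolar compartment, a nuclear body marking cancer cells; inconclusive = readout between -30 and a set limit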;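 note: plate controls were DMSO wells for no effect and camptothecin positive control wells for full effect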
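Compounds are pinned in duplicate onto adhered PC3M cells stably expressing GFP-tagged PTB and incubated 16 h at 37 C. Cells are then fixed, nuclei stained with Hoechst, and PNC-positive cells counted.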
* marks the source's active call; other numbers are inactive results; ? = inconclusive; . = not tested or not shown; ! = not confirmed by another sample; [ ] = dose if it differs, or a comment. Unless noted, calls come from the whole dose curve; as a rule, active = well fitted inhibition curve with a large enough effect (not every such curve was filed as active); inconclusive = small, poorly fitted or top-dose-only effect, or another doubt; inactive = no such curve, though single readings can be large or run the other way. Unless noted, % is set by controls: 0 for no effect and ±100 for the full control effect.

SMILES	12-hLO inh	LMNA splice mod	ALDH1A1 block	HPGD block	PNC inhibitor
Cc1cccc(N2C(=O)CC(N3CCC(c4nc5ccccc5[nH]4)CC3)C2=O)c1 (centres undefined)	3%	7%	?	-11%	42
Cc1ccc(C)c(NC(=O)Cn2ncc3c([nH]c4ccccc43)c2=O)c1	.	-5%[46 µM]	.	.	.
O=C(CCN1C(=O)C2CC=C(Cl)CC2C1=O)NCc1ccccc1 (centres undefined)	-2%	1%	?	-2%	1
O=C(NCc1ccc2c(c1)OCO2)c1cccc(F)c1	-2%	-5%	-1%	16µM*	3
O=C(NCc1cccs1)C1CCCN(c2ncccn2)C1 (centres undefined)	3%	23%	-7%	-19%	-86*
O=C(c1cccc(F)c1)N1CCC2(CCN(Cc3ccncc3)CC2)CC1	-2%	.	-4%	-3%	.
CCOc1cccc(C(=O)NC(=S)Nc2ccccc2)c1	?	5%	18µM*	-20%	7
O=C(CN1CCN(S(=O)(=O)c2ccc(Br)cc2)CC1)N/N=C/c1ccc(Cl)c([N+](=O)[O-])c1	2%	-17%	20µM*	-8%	75
Cn1nnc(NC(=S)NC(=O)c2ccc(-c3ccc(Br)cc3)o2)n1	.	.	7.9µM*	.	.
CC(C)Cn1cc(NC(=O)NCc2ccc(Cl)cc2)c2ccccc2c1=O	.	-10%[46 µM]	.	.	.
Cc1ccc(C2(C)NC(=O)N(CC(=O)Nc3cc(S(=O)(=O)N4CCOCC4)ccc3C)C2=O)cc1 (centres undefined)	-4%	?	2%	-6%	-115*
CC(C)[C@@H](CC(=O)N[C@@H]1CCCC[C@H]1C(=O)N[C@H](CC(=O)N[C@@H](CCC(=O)O)CC(=O)O)Cc1c[nH]c2ccccc12)NC(=O)C[C@H](Cc1c[nH]c2ccccc12)NC(=O)[C@@H]1CNCC[C@H]1N	3%	.	-4%	-5%	.
O=[N+]([O-])c1ccc(/C=N/n2c(-c3cccnc3)n[nH]c2=S)cc1	0%	-17%	2.8µM*	.	-13
O=C(CSCc1c(Cl)cccc1Cl)NN=C1CCCC1	.	?	1.6µM*	.	.
CC(C)Cc1nnc(NS(=O)(=O)c2ccc(Cl)cc2)s1	-1%	-8%	?	-6%	-9
Cc1nc(SCC(=O)OCc2ccccc2)c(C#N)c(-c2ccccc2)c1C(=O)Nc1ccccc1	1%	2%	20µM*	-14%	8
O=C(Nc1ccc(S(=O)(=O)NC2CCCCC2)cc1)c1ccco1	-2%	?	0%	13µM*	-100*
Cc1ccccc1C(=O)NNC(=S)NC(=O)c1cccnc1	0%	?	25µM*	-11%	-19
CCC1C/C(=C/c2ccco2)C(=O)/C(=C/c2ccco2)C1 (centres undefined)	-16%	?	?	-10%	-119*
CC1(C)CC(CC(=O)Nc2ccc([N+](=O)[O-])cc2)C(=O)O1 (centres undefined)	7%	11%[0.0737 µM]	-7%	-5%	9
CCOCCCNC(=O)c1ccc(N(C)S(=O)(=O)c2ccc(OC)cc2)cc1	-5%	0%	-11%	1.6µM*	?
Cc1ccc(N=Cc2ccc(N(C)C)cc2)cc1	0%	4%	0.56µM*	-15%	-16
CCCCc1cc(=O)oc2cc(C)c(CN3CCCC3)c(O)c12	-20%	15%	22µM*	-17%	4
Cc1ccc2nc(-c3ccccc3)nc(SC(C)C(=O)NCc3cccs3)c2c1 (centres undefined)	-1%	-3%	2%	-11%	28
Cc1ccc(-n2cccc2C(=S)N=P(N(C)C)(N(C)C)N(C)C)cc1	-5%	-7%	10µM*	?	11
SMILES	12-hLO inh	LMNA splice mod	ALDH1A1 block	HPGD block	PNC inhibitor
CCOC(=O)N1CCN(c2ccc(C(=O)c3ccccc3)cc2F)CC1	-10%	?	?	28µM*	7
CCC(C)Oc1cccc(C(=O)Nc2ccccc2N2CCOCC2)c1 (centres undefined)	2%	-2%	?	-18%	-87*
CC(C)(C)SCCNS(=O)(=O)c1ccc2ccccc2c1	-23%	?	15µM*	-21%	14
C=CCc1cc(C=O)cc(OCC)c1O	.	.	-7%	.	.
CN(Cc1nc(-c2ccccn2)no1)S(=O)(=O)c1ccc(Cl)cc1	-3%	-2%	?	25µM*	?
Cc1ccccc1NC(=O)Cn1nnc2c(cnn2-c2ccc(F)cc2)c1=O	1%	8%	3%	-13%	-21
C/C(=N\NC(N)=O)c1ccccc1Cl	.	.	25%	.	.
CN(C)CCCNC(=O)c1ccc(Cc2nc3ccccc3[nH]2)cc1	-1%	.	2%	-10%	.
CCC(=O)NC(=S)Nc1ccc(NC(=O)COc2ccccc2)cc1	0%	0%	25µM*	-17%	-1
c1cncc(-c2cc(NCc3cccs3)ncn2)c1	.	-14%	-11%	.	.
CCn1ccc2cc(S(=O)(=O)N3CCCN(C(=O)NCC(=O)OC)CC3)ccc21	.	6%[46 µM]	.	.	.
CCn1nc(C)c(NS(=O)(=O)c2ccc(C)cc2)c1C	-1%	?	-1%	-22%	-100*
Cc1ccnc2nc(C(=O)Nc3ccc4c(c3)OCO4)nn12	0%	-5%	4%	-3%	27
c1ccc(N/N=C(\Cc2ncc[nH]2)c2ccccc2)cc1	.	.	7.1µM*	.	.
COc1ccc(C2=NN(C(N)=S)C(c3ccccc3)C2)cc1 (centres undefined)	.	.	7.5µM*	.	.
CC(C)(C)C(=O)Nc1cccc(-c2cc(-c3c(Cl)cccc3Cl)no2)c1	.	.	-10%	.	.
N=C1S/C(=C\c2ccc(-c3ccccc3C(=O)O)o2)C(=O)N1c1ccc2c(c1)OCO2	.	.	11µM*	.	.
CCC(=O)N1CCN(c2nc(C)nc3sc(C)c(C)c23)CC1	-1%	6%	0%	?	48
Cc1ccc(C(=O)N2CCN(C)CC2)cc1S(=O)(=O)N1CCCCC1	2%	13%	?	-21%	-5
CCC1=NN=C(c2ccc(F)cc2)C(c2c[nH]c3ccccc23)N1O (centres undefined)	-7%	?	?	-11%	-100*
CC(=O)NC1=NN(c2ccccc2)C(=O)C1	0%	-1%	2%	-9%	86
Cc1cccc(NC(=O)c2oc3ccc(S(=O)(=O)N(C)C4CCCCC4)cc3c2C)c1C	.	-14%[46 µM]	.	.	.
COC(=O)C1=C(C(=O)OC)[C@@H]2N(C)c3ccc(OC)cc3[C@@]23C[C@@H](C(=O)OC)N(C(C)=O)C3=N1	3%[11.4 µM]	-20%[9.22 µM]	3%[13.5 µM]	-5%	.
Cc1cccn2c(=O)c(/C=C(\C#N)S(=O)(=O)c3ccccc3)c(N3CCC(C(N)=O)CC3)nc12	-13%	-16%	?	28µM*	22
COc1ccccc1CN1CCC2(CC1)CCN(C(=O)c1ccncc1)CC2	0%	.	4%	-6%	.
O=C(NC(=S)Nc1ccc(CN2CCOCC2)cc1)c1cccc([N+](=O)[O-])c1	-3%	?	13µM*	-28%	-100*
CCOc1ccc2c(c1)OC(c1ccc(OC)cc1)(C(F)(F)F)NC2=O (centres undefined)	-1%	?	11%	-9%	-92*
